High-throughput results (PubChem)
Rows were chosen to be rich in hits. Some 3.5% of all compounds tested hit in one or more screens of this group.
MBD2 DNA inh: inhibitors of human MBD2 binding to methylated oligonucleotide; TR-FRET; inhibition, % at 4.4 µM; 0.31% of 370,000 active; in the data active = inhibition above about 13%
Target sequence (Q9UBB5 whole entry, looked up): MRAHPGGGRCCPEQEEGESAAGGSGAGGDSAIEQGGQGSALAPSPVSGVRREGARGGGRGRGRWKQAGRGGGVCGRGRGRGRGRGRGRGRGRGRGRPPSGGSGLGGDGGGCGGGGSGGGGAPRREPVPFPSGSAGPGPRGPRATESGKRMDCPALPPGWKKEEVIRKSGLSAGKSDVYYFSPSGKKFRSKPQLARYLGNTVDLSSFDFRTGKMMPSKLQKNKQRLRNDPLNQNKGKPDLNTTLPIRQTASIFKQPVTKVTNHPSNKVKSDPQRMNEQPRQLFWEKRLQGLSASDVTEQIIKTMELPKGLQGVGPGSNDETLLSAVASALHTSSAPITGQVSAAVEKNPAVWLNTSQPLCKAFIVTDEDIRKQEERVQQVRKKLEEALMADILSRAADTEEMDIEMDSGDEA
rCAG RNA binder: r(CAG) repeat RNA binding | TO-PRO-1 dye displacement fluorescence | inhibition, % at 3 µM | 1.3% of 370,000 active;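 active = inhibition above the plate cutoff, the mean of all test compounds on that plate plus 3 SD, cut at about 35% in these data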;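 also: 0% = DMSO alone and 100% = 100 µM mitoxantrone as full dye displacement; higher means more dye released from RNA so lower well fluorescence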
DNMT1 block: blocks human DNA methyltransferase DNMT1. DNMT1 molecular beacon, Hinp1I cleavage, fluorescence. inhibition (reported as % activation of signal), % at 10 µM. 0.83% of 360,000 active. AID 588458; in the data active = inhibition above about 50%
LEDGF integ inh: blocks HIV-1 LEDGF/p75-dependent DNA integration. TR-FRET IN-LEDGF/p75 DNA integration, Eu/Cy5. inhibition, % at 3.7 µM. 0.64% of 370,000 active. AID 743269;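 active = inhibition above the screen-wide mean plus 3 SD, cut at about 13% in these data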;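 also: signal is the Cy5 over europium emission ratio at 671 and 618 nm; 0% = plate median of compound wells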
UHRF1 binding: human UHRF1 methylated DNA binding inhibitors. UHRF1 binding to methylated oligo, TR-FRET. inhibition, % at 4.4 µM. 0.75% of 370,000 active. AID 687016. Q96T88; in the data active = inhibition above about 21%;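 also: UHRF1 SRA domain binding a hemimethylated CpG hairpin DNA probe; 0% = median of test compound wells and 100% = reference inhibitor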
PG9 binder: small molecules binding HIV-1 gp120 antibody PG9; TR-FRET gp120-PG9 antibody binding; inhibition, % at 6.7 µM; 0.43% of 360,000 active; in the data active = inhibition above about 8.5%
rCAG bind conf: r(CAG) RNA repeat binding, confirmation. shares compounds with rCAG RNA binder. 70% of 4,300 active. inhibition, % at 3 µM. AID 652065. TO-PRO-1 dye displacement fluorescence;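 active = inhibition above a per-plate cutoff, the mean inhibition of sample wells plus 3 SD, cut at about 35% in these data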;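 also: loss of TO-PRO-1 fluorescence as compound displaces dye from 1x1 AA loop RNA; 0% = DMSO only wells and 100% = 100 µM mitoxantrone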
dCAG dye counter: DNA CAG dye complex inhibition counter-screen; d(CAG) DNA oligo TO-PRO-1 dye displacement, fluorescence; shares compounds with rCAG RNA binder; inhibition, % at 3 µM; AID 652068; 94% of 4,300 active;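 active = inhibition above its plate's cutoff, the mean test-well inhibition plus 3 SD, cut at about 4.8% in these data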;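 also: 0% = DNA dye mix with DMSO and 100% = 100 µM mitoxantrone; hits displace the dye from DNA and so lower well fluorescence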
* = called active by the depositor; / = not tested or not shown.

SMILES | MBD2 DNA inh | rCAG RNA binder | DNMT1 block | LEDGF integ inh | UHRF1 binding | PG9 binder | rCAG bind conf | dCAG dye counter
Cc1nc2c(C(=O)O)cnn2c(C)c1Cc1ccccc1F | 6 | 2 | -1 | 6 | 13 | -2 | / | /
CN(C)S(=O)(=O)c1cccc(NC(=S)NNC(=O)c2cc3ccccc3cc2O)c1 | -3 | 87* | -16 | -1 | -3 | 0 | 86* | 56*
CC1=Nc2ccccc2/C1=C/c1c(N)n2c(S(=O)(=O)C(C)C)nsc2nc1=O | -5 | 73* | -1 | -3 | 0 | -2 | 59* | 21*
O=[N+]([O-])c1cc(Cl)cc(/C=N/NC(=S)Nc2ccc(S(=O)(=O)N3CCOCC3)cc2)c1O | -6 | 98* | -13 | 2 | -15 | -3 | 88* | 63*
CC(OC(=O)c1cccc(S(=O)(=O)Nc2cccc(C(F)(F)F)c2)c1)C(=O)Nc1ccc2c(c1)OCCO2 (stereo unspecified) | -2 | 37* | -17 | -3 | -2 | -1 | 36* | 8.0*
Cc1cccc(C)c1NC(=O)C(c1cc2ccccc2o1)N1CCN(C)CC1 (stereo unspecified) | 2 | -1 | / | -1 | 3 | 0 | / | /
CCOc1cc(C(c2c(C)[nH][nH]c2=O)c2c(C)[nH][nH]c2=O)ccc1OCc1ccc([N+](=O)[O-])cc1 | -8 | 39* | -26 | 3 | -9 | 0 | 42* | 14*
CC(C)=CCC[C@H](C)CC1Cc2[nH]c(=S)[nH]c(=O)c2C(c2ccc(Cl)cc2)O1 (stereo partly specified) | -3 | 35* | / | -4 | 3 | -1 | 42* | 16*
COc1cccc([C@@H]2CC=C(C(=O)O)[C@H](c3ccc(Cl)cc3)N2S(=O)(=O)c2ccc(C)cc2)c1 | -4 | 64* | 4 | -1 | -1 | 1 | 62* | 23*
CC(=O)Nc1ccc(S(=O)(=O)Nc2nc3ccccc3nc2Nc2ccc(S(N)(=O)=O)cc2)cc1 | 3 | 52* | -4 | 3 | -3 | 1 | 35* | 8.3*
COc1cc(C(=O)N/N=C/c2ccc3c(c2)c2ccccc2n3C)ccc1O | -3 | 25 | -8 | 1 | -5 | 1 | / | /
CC1(C(=O)NS(=O)(=O)c2ccc(F)cc2F)CCN1C(=O)c1cccc(F)c1 (stereo unspecified) | -5 | 2 | -2 | 1 | 1 | -2 | / | /
CCc1ccc([C@@H]2CC=C(C(=O)O)[C@H](c3ccc(C)cc3)N2S(=O)(=O)c2ccc(C)cc2)cc1 | 1 | 79* | 7 | -1 | 1 | 0 | 82* | 50*
O=C(O)COc1ccc(/C=N/NC(=O)c2cn(-c3ccccc3)nc2-c2ccccc2)cc1 | 1 | 43* | 0 | -2 | 1 | 1 | 35* | 10*
COc1ccc(NC(=O)CSc2n[nH]c(=O)n2C2CC2)cc1Cl | -7 | 3 | 2 | 2 | 0 | -1 | / | /
CCCC1CCC2(CCCN2CCOC(=O)Nc2ccccc2)CC1 (stereo unspecified) | 2 | / | / | -1 | -3 | / | / | /
Oc1c(N=Nc2nn[nH]n2)ccc2ccccc12 | -12 | 47* | 36 | 14* | 1 | -8 | 61* | 30*
O=C(Nc1scc(-c2ccc(Br)cc2)c1C(=O)O)c1ccccc1F | -2 | 25 | 0 | 0 | -2 | 1 | / | /
COC(=O)[C@@]12C[C@@H](CC(=O)N3CCCCC3)C(=O)N(Cc3cccc4ccccc34)C1=CCC(C)(C)C2 | 1 | 7 | / | 2 | 0 | -1 | / | /
Cc1ccc(C2/C=C\CC(NC(=O)OCC3c4ccccc4-c4ccccc43)CC(=O)N2Cc2ccccc2)cc1 (stereo unspecified) | -6 | 12 | 2 | 4 | -1 | -1 | / | /
N=C1/C(=C\c2coc3ccc(O)cc3c2=O)C(=O)N=C2SC=CN12 | -7 | -168 | 43 | 8 | -9 | -1 | / | /
Cc1cc(NS(=O)(=O)c2ccc(NC(=O)COc3ccc(Br)cc3)cc2)nc(C)n1 | 5 | 36* | 0 | -8 | 4 | 3 | 35* | 10*
O=C(O)CN1C(=O)/C(=C\c2cc(Br)ccc2OCc2ccc(F)cc2)SC1=S | -6 | 81* | 24 | 4 | -3 | -3 | 89* | 61*
C=CCN(CC#Cc1ccccc1)Cc1ccc(OC)cc1 | 3 | 2 | / | 2 | 2 | / | / | /
CCC(Oc1ccc(C)cc1)C(=O)Nc1ccc(S(=O)(=O)Nc2nccs2)cc1 (stereo unspecified) | -2 | 53* | -2 | 2 | -1 | -5 | 33 | 8.8*
